Measured values: PubChem BioAssay AID492972 (The Scripps Research Institute Molecular Screening Center, 2010)
Hit rate of the full screen: of about 340,000 compounds, about 930 (0.27%) were called active.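 How the source made its calls: active means inhibition above the screen-wide average of all tested compounds plus 3 SD (cut at about 25% in these data); inactive means the rest.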 The sample as a whole holds a higher share of actives than the screen did.

biological target: Platelet-activating factor acetylhydrolase IB subunit alpha1 (Homo sapiens) (UniProt Q15102); assay: inhibition of PAF acetylhydrolase 1B subunit 3 – biochemical, fluorescence polarization, human, primary screen (AID 492972); details: recombinant PAFAH1B3, FP-rhodamine probe, at 3.39 µM, stronger effect = higher value;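 further: 0% = enzyme with DMSO only and 100% = wells lacking PAFAH1B3 protein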
Sequence (Q15102 whole entry, looked up): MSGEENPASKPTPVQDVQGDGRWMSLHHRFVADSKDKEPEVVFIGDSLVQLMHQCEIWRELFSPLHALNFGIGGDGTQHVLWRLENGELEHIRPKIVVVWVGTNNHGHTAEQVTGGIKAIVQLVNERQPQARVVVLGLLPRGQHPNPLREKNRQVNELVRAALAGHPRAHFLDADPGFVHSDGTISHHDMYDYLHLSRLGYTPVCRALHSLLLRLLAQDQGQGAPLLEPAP

**Q.** For `O=C1NC(=O)N(c2ccccc2)C(=O)/C1=C/c1ccc([N+](=O)[O-])s1`, which inhibition is on record?
**A.** 25.6% (active)

**Q.** With `O=C(c1cc2nc(-c3ccccc3)cc(-c3ccccc3)n2n1)N1CCC2(CC1)OCCO2` as the molecule, how does the inhibition read?
**A.** 1.81% (inactive)

**Q.** `COc1cc(Cn2c(N)c(C(=O)NCc3ccco3)c3nc4ccccc4nc32)cc(OC)c1OC` was tested. Which inhibition did it give?
**A.** 9.25% (inactive)

**Q.** `CCOC(=O)c1c(N)n(Cc2ccccc2)c2nc3ccccc3nc12` was tested. Which inhibition did it give?
**A.** 36.2% (active)

**Q.** `O=C1NC(=O)N(c2ccc(F)cc2)C(=O)/C1=C/c1ccc2c(c1)CCCN2Cc1ccccc1` was tested. Which inhibition did it give?
**A.** 4.39% (inactive)

**Q.** With `CC/C(=N\NC(=O)c1ccccc1O)c1c(O)n(Cc2ccccc2)c(=O)[nH]c1=O` as the molecule, how does the inhibition read?
**A.** 13.4% (inactive)

**Q.** For `COc1ccc(N2C(=O)/C(=C/c3ccco3)C(=O)NC2=S)cc1`, which inhibition is on record?
**A.** 16.7% (inactive)

**Q.** Which inhibition does the source give for `COC(=O)C(O)(c1ccc(NC(=O)c2ccco2)c(OC)c1)C(F)(F)F` (stereo not given) here?
**A.** -1.88% (inactive)

**Q.** Which inhibition does the source give for `COC(=O)N(c1ccc(OC)cc1)P1(=S)OCCC(C)O1` (stereo not given) here?
**A.** -0.56% (inactive)

**Q.** For `CCCCCn1c(=O)c(C(=O)NCc2ccccn2)c(O)c2ccccc21`, which inhibition is on record?
**A.** 4.97% (inactive)
